# Laboratory results as given in the supplement of paper PMC8728848.
# This is one part of a sample in which the strongest signals are shown more often than they occur.
# Key:
# Assay in all cases: glycan array binding signal (z-score within array); higher = stronger binding
# Conditions in all cases: glycan notation: IUPAC condensed, linker removed
# Gal(b1-3)GlcNAc(b1-2)Man = system: Gal(b1-3)GlcNAc(b1-2)Man
# Method in brief: (§1)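 Glycan array binding is given as a within-array Z-score, which can be read as non-binding when negative. The arrays, 3228 of them, came from the Consortium for Functional Glycomics database and were retained only where the protein sequence was available. Z-scores were averaged across arrays of the same protein sequence at different concentrations or buffers and across linkers.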
# [1] = system: Gal(b1-3)[Fuc(a1-4)]GlcNAc
# Method in brief: as §1
# [2] = system: Gal(b1-3)[Neu5Ac(a2-6)]GalNAc
# Method in brief: as §1
# Gal(b1-4)Glc6S = system: Gal(b1-4)Glc6S
# Method in brief: as §1
# [3] = system: Gal(b1-3)GlcNAc(b1-2)Man(a1-3)[GlcNAc(b1-4)][Gal(b1-3)GlcNAc(b1-2)Man(a1-6)]Man(b1-4)GlcNAc(b1-4)GlcNAc
# Method in brief: as §1
# [4] = system: Gal(b1-3)GlcNAc(b1-3)Gal(b1-4)GlcNAc(b1-6)[Gal(b1-3)GlcNAc(b1-3)]Gal(b1-4)Glc
# Method in brief: as §1
# [5] = system: Gal(b1-3)GlcNAc(b1-6)Gal(b1-4)GlcNAc
# Method in brief: as §1
# [6] = system: Gal(b1-3)GlcNAc(b1-6)GalNAc
# Method in brief: as §1
# [7] = system: Gal(b1-3)[Fuc(a1-4)]GlcNAc(b1-2)Man(a1-3)[Gal(b1-3)[Fuc(a1-4)]GlcNAc(b1-2)Man(a1-6)]Man(b1-4)GlcNAc(b1-4)GlcNAc
# Method in brief: as §1
# [8] = system: Gal(b1-3)[Fuc(a1-4)]GlcNAc(b1-2)Man(a1-3)[Gal(b1-3)[Fuc(a1-4)]GlcNAc(b1-2)Man(a1-6)]Man(b1-4)GlcNAc(b1-4)[Fuc(a1-6)]GlcNAc
# Method in brief: as §1
# [9] = system: Gal(b1-3)[Fuc(a1-4)]GlcNAc(b1-3)Gal(b1-4)[Fuc(a1-3)]GlcNAc
# Method in brief: as §1
# [10] = system: Gal(b1-3)GlcNAc(b1-3)Gal(b1-4)Glc
# Method in brief: as §1
# [11] = system: Gal(b1-4)GalNAc(b1-3)[Fuc(a1-2)]Gal(b1-4)GlcNAc
# Method in brief: as §1
# [12] = system: Gal(b1-3)[Fuc(a1-4)]GlcNAc(b1-6)GalNAc
# Method in brief: as §1
# Gal(b1-4)Gal = system: Gal(b1-4)Gal
# Method in brief: as §1
# [13] = system: Gal(b1-3)[Fuc(a1-4)]GlcNAc(b1-3)Gal(b1-4)GlcNAc
# Method in brief: as §1
# [14] = system: Gal(b1-3)GlcNAc(b1-3)Gal(b1-4)GlcNAc(b1-2)[Gal(b1-3)GlcNAc(b1-3)Gal(b1-4)GlcNAc(b1-6)]Man(a1-6)[Gal(b1-3)GlcNAc(b1-3)Gal(b1-4)GlcNAc(b1-2)Man(a1-3)]Man(b1-4)GlcNAc(b1-4)[Fuc(a1-6)]GlcNAc
# Method in brief: as §1
# [15] = system: Gal(b1-3)GlcNAc(b1-3)Gal(b1-4)GlcNAc(b1-3)Gal(b1-4)GlcNAc(b1-2)[Gal(b1-3)GlcNAc(b1-3)Gal(b1-4)GlcNAc(b1-3)Gal(b1-4)GlcNAc(b1-6)]Man(a1-6)[Gal(b1-3)GlcNAc(b1-3)Gal(b1-4)GlcNAc(b1-3)Gal(b1-4)GlcNAc(b1-2)Man(a1-3)]Man(b1-4)GlcNAc(b1-4)[Fuc(a1-6)]GlcNAc
# Method in brief: as §1
# Gal(b1-3)GlcNAc6S = system: Gal(b1-3)GlcNAc6S
# Method in brief: as §1
# [16] = system: Gal(b1-3)[Fuc(a1-4)]GlcNAc(b1-3)Gal(b1-3)[Fuc(a1-4)]GlcNAc
# Method in brief: as §1
substance,measurement,setting,value
Epa22,glycan array binding signal (z-score),Gal(b1-3)GlcNAc(b1-2)Man,-0.018
same,glycan array binding signal (z-score),[1],-0.223
same,glycan array binding signal (z-score),[2],3.02
same,glycan array binding signal (z-score),Gal(b1-4)Glc6S,-0.061
LcI (Legionella pneumophila),glycan array binding signal (z-score),[3],0.389
same,glycan array binding signal (z-score),[4],-0.388
same,glycan array binding signal (z-score),[5],-0.157
same,glycan array binding signal (z-score),[6],3.69
"SpGH101 (Streptococcus pneumoniae), Q8DR60",glycan array binding signal (z-score),[7],1.28
same,glycan array binding signal (z-score),[8],0.539
same,glycan array binding signal (z-score),[9],-0.146
"BambL (Burhholderia ambifaria), Q0B4G1",glycan array binding signal (z-score),[10],-0.312
same,glycan array binding signal (z-score),[7],-0.317
same,glycan array binding signal (z-score),[8],-0.066
same,glycan array binding signal (z-score),[11],-0.283
AgI/II Vhelical-GFP (Streptococcus mutans),glycan array binding signal (z-score),[12],1.08
same,glycan array binding signal (z-score),Gal(b1-4)Gal,2.56
same,glycan array binding signal (z-score),Gal(b1-4)Glc6S,-0.148
"Wza (Escherichia coli), P0A930",glycan array binding signal (z-score),[10],-0.658
same,glycan array binding signal (z-score),[13],1.14
same,glycan array binding signal (z-score),[12],2.92
AgI/IIC123-GFP (Streptococcus mutans),glycan array binding signal (z-score),[14],5.61
same,glycan array binding signal (z-score),[15],-0.036
same,glycan array binding signal (z-score),[5],0.823
same,glycan array binding signal (z-score),Gal(b1-3)GlcNAc6S,-0.244
"SiiE (Salmonella typhimurium), A0A0H3NVH0",glycan array binding signal (z-score),[16],-0.613
Actinohivin (Actinomycete K97),glycan array binding signal (z-score),[8],2.06
